The supplement of paper PMC7366291
Where a name gives a salt, the structure may show the parent alone. ± gives the standard deviation or the standard deviation of the averaged measurements.

What was measured:
Conditions in all cases: 25 µM; exposure: 24-48 hpf
[1] = tested on: Danio rerio Tg(wt1b:EGFP) embryo, pronephros; assay: glomerular separation, fold change vs DMSO control; higher = glomeruli further apart (abnormal)
Summary of the method: (§1)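 Features are reported as fold changes against the mean of same-day DMSO-treated embryos. Before that, values more than 2 SD away from the feature mean were excluded. The embryos, dechorionated Tg(wt1b:EGFP) zebrafish, had been exposed from 24 to 48 hpf at 28.5°C to 25 μM compound in 0.5% DMSO in HEPES-buffered E3 with 0.003% PTU, and distances and angles came from 16 manually set points on maximum projections of dorsal pronephros images in Fiji.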

[2] = tested on: Danio rerio Tg(wt1b:EGFP) embryo, pronephros; assay: glomerular width (mean of left and right), fold change vs DMSO control; higher = wider glomerulus
Summary of the method: as §1

[3] = tested on: Danio rerio Tg(wt1b:EGFP) embryo, pronephros; assay: fraction of imaged embryos annotated as normal kidney; higher = less nephrotoxic; extreme values may be limits of the assay
Summary of the method: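 Embryos of the Tg(wt1b:EGFP) zebrafish line were dechorionated and held in 12-well plates with 25 μM compound in 0.5% DMSO and 5 mM HEPES-buffered E3 containing 0.003% PTU, from 24 to 48 hpf at 28.5°C. Larvae were then anaesthetised with tricaine, set dorsal side up in agarose-filled 96-well plates, and their pronephroi imaged by widefield fluorescence at 470 nm over 10 z-slices. Each value is the fraction of embryos per treatment placed in the normal-kidney category after manual annotation of maximum projections.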

[4] = tested on: Danio rerio Tg(wt1b:EGFP) embryo, pronephros; assay: pronephric angle neck segment to proximal convoluted tubule (mean of left and right), fold change vs DMSO control; higher = larger pronephric angle
Summary of the method: as §1

| Structure (SMILES) | glomerular separation [1] | glomerular width [2] | fraction of imaged embryos annotated as normal kidney [3] | pronephric angle neck segment [4] |
| --- | --- | --- | --- | --- |
| CCCC(CCC)C(=O)O [Valproic acid] | 1.62 ± 0.94 | 0.725 ± 0.057 | 0.0833 | 1.11 ± 0.14 |
| CCC1(c2ccccc2)NC(=O)N(C)C1=O (stereo unspecified) [Mephenytoin] | 1.13 ± 0.4 | 0.9232 ± 0.0066 | 0.75 | 1.0068 ± 0.00059 |
| NCCc1c[nH]cn1 [Histamine dihydrochloride] | 1.1 ± 0.25 | 0.9518 ± 0.0028 | 0.833 | 1.03 ± 0.03 |
| Cc1cn[nH]c1 [Fomepizole] | 0.953 ± 0.37 | 1.0458 ± 0.00026 | 0.917 | 1.01 ± 0.018 |
| COC(=O)N/N=C/c1c[n+]([O-])c2ccccc2[n+]1[O-] [Carbadox] | 1.17 ± 0.61 | 0.931 ± 0.063 | 0.833 | 1.13 ± 0.11 |
| NC(CO)C(=O)NNCc1ccc(O)c(O)c1O (stereo unspecified) [Benserazide hydrochloride] | 1.17 ± 0.44 | 1.01 ± 0.071 | 0.667 | 1.05 ± 0.039 |
| O=C(O)COCCN1CCN(C(c2ccccc2)c2ccc(Cl)cc2)CC1 (stereo unspecified) [Cetirizine dihydrochloride] | 0.855 ± 0.18 | 1.09 ± 0.012 | 1 | 1.03 ± 0.011 |
| N=C(N)NC(=O)c1nc(Cl)c(N)nc1N [Amiloride hydrochloride dihydrate] | 0.835 ± 0.27 | 0.978 ± 0.074 | 0.583 | 0.985 ± 0.023 |
| CC1=C(/C=C/C(C)=C/C=C/C(C)=C\C(=O)O)C(C)(C)CCC1 [Isotretinoin] | 4.83 ± 2.1 | 0.525 ± 0.021 | 0 | 1.69 ± 0.022 |
| CCCNC(=O)NS(=O)(=O)c1ccc(Cl)cc1 [Chlorpropamide] | 1.09 ± 0.39 | 1.06 ± 0.087 | 0.75 | 1.051 ± 0.0085 |
| CCS(=O)(=O)CCn1c([N+](=O)[O-])cnc1C [Tinidazole] | 0.882 ± 0.35 | 1.04 ± 0.036 | 0.833 | 1.02 ± 0.037 |
| CNC1(C)C2CCC(C2)C1(C)C (stereo unspecified) [Mecamylamine hydrochloride] | 1.09 ± 0.32 | 0.973 ± 0.089 | 0.833 | 1.07 ± 0.074 |
| O=C(O)Cc1ccc(-c2ccccc2)cc1 [Felbinac] | 4.74 ± 1.6 | 0.627 ± 0.0096 | 0 | 1.73 ± 0.04 |
| COC(=O)Nc1nc2cc(Sc3ccccc3)ccc2[nH]1 [Fenbendazole] | 4 ± 2.6 | 0.568 ± 0.027 | 0 | 1.8 ± 0.13 |
| O=C(O)c1cc(=O)c2c(OCC(O)COc3cccc4oc(C(=O)O)cc(=O)c34)cccc2o1 [Cromolyn disodium salt] | 0.753 ± 0.22 | 1.08 ± 0.011 | 0.909 | 1.0048 ± 0.00061 |
| Nc1ccn([C@@H]2CS[C@H](CO)O2)c(=O)n1 [Lamivudine] | 0.982 ± 0.27 | 0.984 ± 0.042 | 0.667 | 0.987 ± 0.031 |
| Clc1ccc(C(Cn2ccnc2)OCc2ccsc2Cl)c(Cl)c1 (stereo unspecified) [Tioconazole] | 1.29 ± 0.51 | 0.965 ± 0.013 | 0.417 | 1.21 ± 0.085 |
| Brc1c(NC2=NCCN2)ccc2nccnc12 [Brimonidine L-Tartrate] | 0.614 ± 0.22 | 1.11 ± 0.043 | 1 | 0.993 ± 0.1 |
| CC=CC(=O)N(CC)c1ccccc1C [Crotamiton] | 0.867 ± 0.16 | 0.96 ± 0.038 | 1 | 1 ± 0.019 |
| CC(=O)OCC(=O)[C@@]12OC(C)(C)O[C@@H]1C[C@H]1[C@@H]3C[C@H](F)C4=CC(=O)C=C[C@]4(C)[C@@]3(F)[C@@H](O)C[C@@]12C [Fluocinonide] | 1.04 ± 0.63 | 1.4 ± 0.044 | 0.417 | 1.05 ± 0.067 |
| CC(C(O)c1ccc(O)cc1)N1CCC(Cc2ccccc2)CC1 (stereo unspecified) [Ifenprodil tartrate] | 0.712 ± 0.33 | 1.04 ± 0.024 | 1 | 0.942 ± 0.089 |
| CC(=O)OC[C@H]1O[C@@H]([S-])[C@H](OC(C)=O)[C@@H](OC(C)=O)[C@@H]1OC(C)=O.CCP(CC)CC.[Au+] [Auranofin] | 1.55 ± 0.79 | 0.789 ± 0.038 | 0.417 | 1.19 ± 0.024 |
| CCOC1O[C@H]([C@@H](COCc2ccccc2)OCc2ccccc2)[C@H](OCc2ccccc2)[C@H]1O (stereo partly specified) [Tribenoside] | 1.42 ± 0.96 | 0.865 ± 0.056 | 0.667 | 1.01 ± 0.018 |
| CO/N=C(\C(=O)N[C@@H]1C(=O)N2C(C(=O)O)=C(C[N+]3(C)CCCC3)CS[C@H]12)c1csc(N)n1 [Cefepime hydrochloride] | 0.845 ± 0.26 | 1.01 ± 0.018 | 0.917 | 0.9786 ± 0.003 |
| CN1CCC[C@@H]1CCO[C@](C)(c1ccccc1)c1ccc(Cl)cc1 [Clemastine fumarate] | 0.925 ± 0.57 | 1.01 ± 0.058 | 0.818 | 0.9686 ± 0.0025 |
| OCC(O)CN1CCN(c2ccccc2)CC1 (racemic) [Dropropizine (R,S)] | 0.917 ± 0.28 | 1.002 ± 0.0079 | 0.75 | 1.03 ± 0.038 |
| C#Cc1cccc(Nc2ncnc3cc(OCCOC)c(OCCOC)cc23)c1 [Erlotinib] | 0.768 ± 0.23 | 1.05 ± 0.03 | 0.833 | 0.994 ± 0.031 |

| Structure (SMILES) | glomerular separation [1] | glomerular width [2] | fraction of imaged embryos annotated as normal kidney [3] | pronephric angle neck segment [4] |
| --- | --- | --- | --- | --- |
| O=C1CCC(N2C(=O)c3ccccc3C2=O)C(=O)N1 (stereo unspecified) [Thalidomide] | 0.439 ± 0.097 | 1.21 ± 0.078 | 0.917 | 0.748 ± 0.037 |
| Nc1c(Br)cc(Br)cc1CN[C@H]1CC[C@H](O)CC1 [Ambroxol hydrochloride] | 1.05 ± 0.28 | 0.969 ± 0.036 | 1 | 1.003 ± 0.0037 |
| Cc1c(N(C)C)c(=O)n(-c2ccccc2)n1C [Amidopyrine] | 0.645 ± 0.17 | 1 ± 0.0092 | 0.917 | 1.01 ± 0.033 |
| CCN1CCC[C@H]1CNC(=O)c1c(OC)ccc(Br)c1OC [Remoxipride Hydrochloride] | 0.777 ± 0.38 | 1.02 ± 0.08 | 0.917 | 0.976 ± 0.032 |
| O=C1OC(CN2CCOCC2)CN1/N=C/c1ccc([N+](=O)[O-])o1 (stereo unspecified) [Furaltadone hydrochloride] | 0.859 ± 0.33 | 1.1 ± 0.021 | 0.75 | 0.995 ± 0.015 |
| Nc1ccc(S(=O)(=O)Nc2ccnn2-c2ccccc2)cc1 [Sulfaphenazole] | 1.06 ± 0.3 | 1.022 ± 0.0084 | 0.917 | 1.02 ± 0.024 |
| CC(CCc1ccccc1)NCC(O)c1ccc(O)c(C(N)=O)c1 (stereo unspecified) [Labetalol hydrochloride] | 1.04 ± 0.16 | 1.05 ± 0.075 | 0.917 | 1.07 ± 0.069 |
| CC(C)(Oc1ccc(C2CC2(Cl)Cl)cc1)C(=O)O (stereo unspecified) [Ciprofibrate] | 1.25 ± 0.62 | 0.934 ± 0.023 | 0.818 | 1.082 ± 0.0058 |
| C=CC(N)CCC(=O)O (stereo unspecified) [Vigabatrin hydrochloride] | 0.956 ± 0.33 | 1.129 ± 0.0097 | 0.917 | 1.05 ± 0.029 |
| CC(=O)Oc1ccccc1C(=O)Oc1ccccc1C(=O)O [Acetylsalicylsalicylic acid] | 1.33 ± 0.59 | 0.971 ± 0.085 | 0.833 | 1.017 ± 0.0041 |
| NC(Cc1cc(I)c(Oc2cc(I)c(O)c(I)c2)c(I)c1)C(=O)O (stereo unspecified) [Thyroxine (L)] | 1.12 ± 0.3 | 1.07 ± 0.046 | 0.75 | 1.02 ± 0.029 |
| CN1CCN(C(c2ccccc2)c2ccccc2)CC1 [Cyclizine hydrochloride] | 0.835 ± 0.14 | 0.9853 ± 0.0046 | 0.833 | 0.952 ± 0.018 |
| O=C(O)CCC(=O)c1ccc(-c2ccccc2)cc1 [Fenbufen] | 6.73 ± 2.4 | 0.729 ± 0.11 | 0.0909 | 1.32 ± 0.18 |
| CN[C@@H]1[C@@H](O[C@H]2O[C@H](CO)[C@@H](N)[C@H](O)[C@H]2O)OC2C[C@@H](N)[C@@H](O[C@H]3[C@H](O)[C@@H](O)[C@H](N)C[C@@H]3N)OC2[C@@H]1O (stereo partly specified) [Apramycin] | 1.1 ± 0.44 | 0.977 ± 0.021 | 0.75 | 0.9506 ± 0.0069 |
| N[C@@H](C(=O)N[C@@H]1C(=O)N2C(C(=O)O)=C(Cl)CC[C@H]12)c1ccccc1 [Loracarbef] | 1.06 ± 0.25 | 1.08 ± 0.011 | 0.917 | 0.999 ± 0.025 |
| O=C(O)CCC(=O)Nc1ccc(S(=O)(=O)Nc2nccs2)cc1 [Succinylsulfathiazole] | 0.974 ± 0.39 | 1.03 ± 0.012 | 0.667 | 0.997 ± 0.029 |
| CCOc1ccc2c(c1)C(C)=CC(C)(C)N2 [Ethoxyquin] | 0.864 ± 0.31 | 1.04 ± 0.039 | 0.75 | 0.975 ± 0.044 |
| COc1ccc(C(=O)CC(=O)c2ccc(C(C)(C)C)cc2)cc1 [Avobenzone] | 0.991 ± 0.29 | 1.05 ± 0.063 | 0.667 | 1.005 ± 0.0096 |
| CNCCC(Oc1ccccc1OC)c1ccccc1 (stereo unspecified) [Nisoxetine hydrochloride] | 0.972 ± 0.43 | 0.94 ± 0.013 | 0.833 | 1.06 ± 0.022 |
| CCN1CCN(C(=O)N[C@@H](C(=O)N[C@@H]2C(=O)N3C(C(=O)O)=C(CSc4nnnn4C)CS[C@H]23)c2ccc(O)cc2)C(=O)C1=O [Cefoperazone dihydrate] | 1.2 ± 0.23 | 1.01 ± 0.086 | 0.909 | 1.046 ± 0.0064 |
| CN1CCC(=C2c3ccccc3CCc3cccnc32)CC1 [Azatadine maleate] | 1.11 ± 0.32 | 0.9513 ± 0.00027 | 1 | 0.99 ± 0.037 |
| CCN(CCCCOC(=O)c1ccc(OC)c(OC)c1)C(C)Cc1ccc(OC)cc1 (stereo unspecified) [Mebeverine hydrochloride] | 0.925 ± 0.3 | 0.986 ± 0.044 | 0.833 | 0.965 ± 0.017 |
| CCCCC(=O)O[C@H]1CC[C@H]2[C@@H]3CCc4cc(O)ccc4[C@H]3CC[C@]12C [Estradiol Valerate] | 1.02 ± 0.37 | 0.925 ± 0.016 | 0.583 | 1.134 ± 0.0028 |
| CSc1ccc2c(c1)C(N1CCN(C)CC1)Cc1ccccc1S2 (stereo unspecified) [Methiothepin maleate] | 1.06 ± 0.38 | 1.01 ± 0.045 | 0.833 | 0.976 ± 0.034 |
| Nc1cc(N2CCCCC2)nc(N)[n+]1[O-] [Minoxidil] | 0.953 ± 0.24 | 1.05 ± 0.053 | 0.917 | 0.99 ± 0.065 |
| N[C@@H]1CONC1=O [D-cycloserine] | 0.796 ± 0.24 | 0.976 ± 0.075 | 0.75 | 0.9921 ± 0.0046 |
| CN(C)CCC=C1c2ccccc2CCc2ccccc21 [Amitryptiline hydrochloride] | 1.3 ± 0.62 | 0.973 ± 0.14 | 0.917 | 1.02 ± 0.072 |
